Bioassay records as filed in PubChem BioAssay.
DSG3 Ab inh = inhibitors of pemphigus antibody binding to DSG3, primary screen, biochemical, bead-based, flow cytometry, scFv-GFP; AID 588358, 2011; binding (percent of control), % at 10 µM; 310,000 tested, 0.48% active; DSG3-coupled beads, scFv-anti-DSG3-GFP binding; active compounds read low;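 active = binding more than 3 SD below its plate's average and above zero; inconclusive = below that plate limit but binding exactly zero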;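 also: hits lower antibody fragment binding to DSG3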
Target sequence (P32926 whole entry, looked up, the tested form may be a part): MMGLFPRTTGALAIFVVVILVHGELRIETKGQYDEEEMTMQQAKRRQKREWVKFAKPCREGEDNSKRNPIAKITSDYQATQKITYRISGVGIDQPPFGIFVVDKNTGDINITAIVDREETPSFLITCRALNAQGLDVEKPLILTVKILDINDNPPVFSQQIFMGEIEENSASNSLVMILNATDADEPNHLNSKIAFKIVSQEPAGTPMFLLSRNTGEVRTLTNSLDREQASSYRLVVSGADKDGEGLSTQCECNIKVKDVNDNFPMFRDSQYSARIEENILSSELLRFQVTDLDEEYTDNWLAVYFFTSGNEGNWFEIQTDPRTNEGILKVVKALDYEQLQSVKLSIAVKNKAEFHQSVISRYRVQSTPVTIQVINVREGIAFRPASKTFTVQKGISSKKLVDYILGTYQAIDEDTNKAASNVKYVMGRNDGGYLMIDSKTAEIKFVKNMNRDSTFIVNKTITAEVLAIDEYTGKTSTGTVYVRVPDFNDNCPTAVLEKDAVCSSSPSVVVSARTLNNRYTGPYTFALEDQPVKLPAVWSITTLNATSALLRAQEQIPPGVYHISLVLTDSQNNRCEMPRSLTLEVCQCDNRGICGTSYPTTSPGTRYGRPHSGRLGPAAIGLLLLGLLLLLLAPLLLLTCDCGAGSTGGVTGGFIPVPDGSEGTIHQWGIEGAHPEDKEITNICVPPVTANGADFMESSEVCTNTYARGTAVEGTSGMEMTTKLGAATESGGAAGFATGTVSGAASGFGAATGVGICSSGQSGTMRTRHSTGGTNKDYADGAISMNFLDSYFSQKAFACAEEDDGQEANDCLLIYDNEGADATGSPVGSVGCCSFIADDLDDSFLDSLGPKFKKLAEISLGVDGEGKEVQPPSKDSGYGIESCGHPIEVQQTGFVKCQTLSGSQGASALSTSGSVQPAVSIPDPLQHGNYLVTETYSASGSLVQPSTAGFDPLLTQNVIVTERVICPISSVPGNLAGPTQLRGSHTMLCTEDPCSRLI
AGP1-GFP MLPCN = modulators of AGP1-GFP expression in yeast TOR pathway, primary screen, cell-based, multiplex flow cytometry, S. cerevisiae, MLPCN library. 3 h; GFP as percent of DMSO wells. GFP response vs DMSO, % at 10 µM. 320,000 tested, 0.02% active. AID 2066, 2009;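 active = GFP response relative to DMSO above a set limit, near screen average plus 3 SD, cut at about 150% in these data; inconclusive = fewer than 70 cells counted for the yeast strain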;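 also: median GFP channel fluorescence of the gated AGP1 strain per well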
RPL19A-GFP yeast = RPL19A-GFP expression modulators in yeast, primary screen, cell-based, S. cerevisiae, multiplex flow cytometry, MLPCN; S. cerevisiae RPL19A-GFP strain, 3 h; active compounds read low; percent response vs DMSO, % at 10 µM; 330,000 tested, 0.3% active;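 active = percent response vs DMSO below 50%; inconclusive = fewer than 70 events counted for the yeast strain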;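 also: median channel GFP fluorescence of the barcoded RPL19A-GFP strain; lower means less RPL19A-GFP as with rapamycin TOR inhibition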
MEP2 TOR yeast = modulators of MEP2-GFP levels in yeast, primary screen, S. cerevisiae, multiplex flow cytometry, MLPCN library | 330,000 tested, 0.51% active | GFP response vs DMSO, % at 10 µM | S. cerevisiae MEP2-GFP strain, 3 h; 100% = DMSO control level;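 active = GFP response versus DMSO above a set limit, roughly screen mean plus 3 SD, cut at about 180% in these data; inconclusive = fewer than 70 cells counted for a yeast strain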;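 also: median GFP fluorescence of the barcode-gated MEP2-GFP cells per well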
LAP4-GFP MLPCN = modulators of LAP4-GFP expression in yeast, primary screen, S. cerevisiae, multiplex flow cytometry, MLPCN library; GFP response vs DMSO, % at 10 µM; AID 2023, 2009; 320,000 tested, 0.34% active; 3 h; median GFP as percent of DMSO wells;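 active = GFP response vs DMSO above a set limit, about the screen mean plus 3 SD, cut at about 150% in these data; inconclusive = under 70 cell events counted for the yeast strain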
CIT2 TOR yeast = modulators of CIT2-GFP expression in yeast, primary screen, S. cerevisiae, GFP fusion, multiplex flow cytometry, MLPCN library; S. cerevisiae CIT2-GFP strain, 3 h; 100 means same as DMSO wells; GFP response vs DMSO, % at 10 µM; 320,000 tested, 0.065% active; AID 2029, 2009;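 active = GFP response relative to DMSO above a set limit, near the screen mean plus 3 SD, cut at about 150% in these data; inconclusive = Fewer than 70 cells measured for a yeast strain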;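 also: ratio of well median GFP fluorescence to mean of DMSO wells on the plate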
A number is an active result; n = inactive; u = inconclusive; x = not tested or not shown; [ ] = remark or other dose. Sampled rows, rich in hits. Any-hit rate of the full collection: about 1.2%.

SMILES | DSG3 Ab inh | AGP1-GFP MLPCN | RPL19A-GFP yeast | MEP2 TOR yeast | LAP4-GFP MLPCN | CIT2 TOR yeast
CS(=O)(=O)c1ccc(S(=O)CC(=O)OCc2ccccc2)c([N+](=O)[O-])c1 (configuration not stated) | n | x | x | x | x | x
Cc1ccc(C(=O)N2c3ccccc3NC(=O)C2C)cc1 (configuration not stated) | n | n | n | 247 | 212 | x
Cc1onc(-c2c(F)cccc2Cl)c1C(=O)NC(C)c1ccccc1 (configuration not stated) | n | n | n | 195[may fluoresce violet] | n | u
COc1cc(/C=N/N(C)C)cc(Br)c1O | n | u | 40[may fluoresce violet] | 461[may fluoresce violet] | n | u
Cc1cc(NC(=O)CSc2nc3c(C)cccc3cc2C)no1 | x | n | n | n | n | n
CCOC(=O)CC(NC(=O)Cc1cccs1)c1ccccc1Cl (configuration not stated) | n | n | n | n | n | n
COC(=O)c1cc(/C=C/c2ccccc2)[nH]n1 | n | n | n | n | n | n
O=S(=O)(c1ccc(NC(=S)N2CCCCC2)cc1)N1CCCCC1 | n | x | x | x | x | x
CN(CC(=O)Nc1ccc2c(c1)OCO2)S(=O)(=O)c1cccs1 | n | u | 45[may fluoresce violet] | 302[may fluoresce violet] | n | u
Oc1ccccc1N=N/C(=N/Nc1ccccc1O)c1ccccc1 | n | n | n | n | n | n
CCc1ccccc1NC(=O)COC(=O)C1C2CC3OC(=O)C1C3C2 (configuration not stated) | n | n | 48.8[may fluoresce violet] | 753.8[may fluoresce violet] | n | u
O=[N+]([O-])c1ccc(Nc2ccccc2)c2nonc12 | n | n | n | n | n | n
Cc1ccc(NC(=O)c2ccc(S(=O)(=O)NCc3ccco3)cc2)cc1 | -4.6 | n | n | n | n | n
O=C(N/N=C/c1ccc(-c2ccc(Br)cc2)o1)c1ccc2c(c1)OCO2 | x | n | n | n | 162.0 | n
COc1ccc(Nc2cc(C)nc(NCc3ccccc3)n2)cc1 | n | n | n | n | n | n
CCn1c(CSc2nnc3ccccn23)nc2cc(C(=O)O)ccc21 | 36 | n | n | n | n | n
Cc1nn(C)cc1C(C(=O)NC1CCCCC1)N(C(=O)Cc1cccs1)c1ccc(F)cc1 (configuration not stated) | -2.6 | n | n | n | n | n
CC(C)CNC(=O)c1nc(-c2ccccc2)n(-c2ccccc2)n1 | n | u | 20[may fluoresce violet] | 515[may fluoresce violet] | n | u
CN(CCCCCCCCCCN(C)C(=O)Oc1cccc([N+](C)(C)C)c1)C(=O)Oc1cccc([N+](C)(C)C)c1 | n | n | n | n | n | n
CN1CCN(c2nc(-c3ccccc3)c3cc(Cl)ccc3n2)CC1 | n | n | n | n | n | n
CS(=O)(=O)N(CCc1ccccc1)CC(=O)N1CCCC1 | n | u | 43[may fluoresce violet] | u | u | u
C=CCN1C(=O)c2ccc(C(=O)N(CC(C)C)c3c(N)n(CCCC)c(=O)[nH]c3=O)cc2C1=O | 75.6 | n | n | n | n | n
O=C(COc1ccc(Br)cc1CO)N1CCCc2ccccc21 | x | n | n | n | n | n
Cc1ccc(NC(=O)C2CCCN2C(=O)NC2CCCCC2)cc1 (configuration not stated) | n | n | n | n | n | n
O=C(Cn1cc(/C=C\[N+](=O)[O-])c2ccccc21)Nc1ccccc1 | n | n | n | n | n | n
Clc1ccc2nc(N3CCNCC3)nc(-c3ccccc3)c2c1 | x | u | 39[may fluoresce violet] | u | u | u
Cc1cccc(CC(C)NC(=O)c2cc(COc3ccc(C)c(C)c3)on2)n1 (configuration not stated) | n | n | n | n | n | n
CCN(CC)S(=O)(=O)c1ccc(S(=O)(=O)N(Cc2ccccn2)Cc2ccco2)cc1 | n | n | n | n | n | n
CCc1ccc2nc3nc(C)cc(C)c3c(N)c2c1 | n | u | 32[may fluoresce violet] | 384[may fluoresce violet] | n | u
